Experimental data reported in PubChem BioAssay AID624464 (National Center for Advancing Translational Sciences (NCATS), 2012).
Hit rate of the full screen: of about 360,000 compounds, about 810 (0.23%) were called active. Only a selection was taken, and actives are over-represented in it overall. Values without a mark were called inactive. Rule as the data show it: active = potentiation above about 50%; inconclusive = mostly about 30% to 49%; inactive = weaker than that.

Target: D(2) dopamine receptor (Homo sapiens) (UniProt P14416)
Test: Beta-Arrestin HTS for Positive Allosteric Modulators of the Human D2 Dopamine Receptor: Potentiators
Conditions: DiscoveRx D2 beta-arrestin cells, luminescence, 90 min; stronger effect = higher value; 100% = 57 uM dopamine signal
Description: There is great interest in identifying small molecule ligands for G-protein coupled receptors (GPCRs) as nearly 50% of all FDA-approved drugs target these important receptor proteins. […] Amongst the dopamine receptors (DARs), the D2 is arguably one of the most validated drug targets in neurology and psychiatry. For instance, all receptor-based antiparkinsonian drugs primarily work via stimulating the D2 DAR, whereas all FDA-approved antipsychotic agents are antagonists of this receptor. The D2 DAR is also therapeutically targeted in other disorders such as restless legs syndrome, tardive dyskinesia, Tourette's syndrome, and hyperprolactinemia.
To this end, a miniaturized qHTS screen was developed to be screened against the Molecular Libraries Small Molecule Repository (MLSMR). This assay seeks to identify potentiators against the D2 DAR.
NIH Molecular Libraries Probe Production Network [MLPCN]
NIH Chemical Genomics Center [NCGC]
PI Name: David Sibley, National Institutes of Neurological Disorders and Stroke
DiscoveRx D2 cells were thawed from frozen stock and seeded at 2,100 cells/ 3 uL/well media (DiscoveRx Plating Reagent 2) with MultiDrop Combi dispenser (Thermo Scientific, Logan, UT) onto white tissue culture treated 1536-well Aurora plates (Brooks Automation, Chelmsford, MA) and allowed to attach overnight at 37 deg C, 5% CO2. Next, 23 nL/well of compound solutions in DMSO were added with a pintool transfer (Kalypsis, San Diego, CA). As the positive control, 1 uL/well dopamine (EC100, 57 uM final concentration) diluted in buffer (HBSS + 10 mM HEPES + SMB + 0.1 %Tween-20) was dispensed to 1 column of each plate. EC20 (Dopamine at 50 nM final concentration) was dispensed to the rest of the plate except columns 1 &2 which were used as negative control (EC=0, buffer only), 1 uL/well as well. The cells were stimulated by compounds and dopamine for 90 minutes at 37 deg C, 5% CO2, after which 1.5 uL/well of DiscoveRx detection reagent was added with BioRAPTR FRD dispenser. The detection reagent was prepared by mixing of Galacton Star Substrate, Emerald II solution and PathHunter buffer (supplied by the assay kit) together at 1:5:19 proportion accordingly just prior to dispensing. The plates were incubated at ambient temperature for 1 hour and then the luminescent signal was read on ViewLux plate reader (PerkinElmer, Waltham, MA).

D(2) dopamine receptor (Homo sapiens), sequence (P14416 whole entry, looked up): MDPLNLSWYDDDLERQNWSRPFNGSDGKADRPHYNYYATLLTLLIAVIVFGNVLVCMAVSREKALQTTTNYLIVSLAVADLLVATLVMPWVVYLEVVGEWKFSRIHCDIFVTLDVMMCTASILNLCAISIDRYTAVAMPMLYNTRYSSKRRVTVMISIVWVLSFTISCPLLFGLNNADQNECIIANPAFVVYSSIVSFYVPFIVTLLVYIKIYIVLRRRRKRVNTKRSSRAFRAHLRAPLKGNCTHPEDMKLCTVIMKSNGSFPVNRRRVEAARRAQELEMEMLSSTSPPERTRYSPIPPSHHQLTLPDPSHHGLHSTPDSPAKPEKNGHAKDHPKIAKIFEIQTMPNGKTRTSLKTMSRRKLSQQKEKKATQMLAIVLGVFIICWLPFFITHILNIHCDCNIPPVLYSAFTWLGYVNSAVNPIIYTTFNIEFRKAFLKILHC

SMILES	potentiation
CC1=C(C(=O)N(C(C)C)C(C)C)CC(CC(=O)NCC2CCCCC2)C(=O)N1Cc1ccccc1 (stereo not given)	1.77%
COc1ccc(C(=O)NCCNc2ccc([N+](=O)[O-])cn2)cc1	-11.5%
O=C(CC(CC(=O)c1ccccc1)c1ccco1)c1ccccc1	-4.42%
COC(=O)c1cc(S(=O)(=O)N2CCC(C(N)=O)CC2)oc1C	-5.83%
CC(C)Nc1nnc(SC(C)C(=O)N(C)C2CCCCC2)s1 (stereo not given)	-2.23%
C=CCn1c2c(c3ccccc31)CCC2	-5.75%
O=C(COc1ccc(/C=N/NC(=O)c2ccc(O)cc2)cc1)Nc1ccc([N+](=O)[O-])cc1	-4.2%
CC(C)c1ccc(NC(=O)COC(=O)c2ccc(CN3CCCC3=O)cc2)cc1	0.762%
CN(C)S(=O)(=O)c1ccc(N2CCCC2)c(C(=O)NCc2ccccc2)c1	-8.01%
CCOc1ccc(OCC(=O)OC(C)C(=O)NC2CCCCC2C)cc1 (stereo not given)	-13.2%
COc1ccc(OC)c(S(=O)(=O)N2CCCC(C(=O)N3CCC(C(N)=O)CC3)C2)c1 (stereo not given)	7.76%
CS(=O)(=O)c1sc(C(=O)NC(=S)Nc2ccc(OC(F)(F)F)cc2)c2c1C=CCC2	-5.92%
CCN(CC)CCCC(C)n1c2nc(=O)[nH]c(=O)c-2nc2cc(Cl)ccc21 (stereo not given)	80.2% (active)
COC(=O)C(NC(=O)c1ccc(OC)cc1)(Nc1ncc(S(=O)(=O)c2ccc([N+](=O)[O-])cc2)s1)C(F)(F)F (stereo not given)	65.4% (active)
CN(Cc1ccccc1)C(=O)COC(=O)/C=C/c1ccc2c(c1)OCO2	-10.6%
CC(C)Cc1ccc(S(=O)(=O)N2CCN(C(=O)c3ccco3)CC2)cc1	-6.64%
COc1ccc(S(=O)(=O)N2CCN(CC(=O)N3CCOCC3)CC2)cc1OC	-5.65%
O=c1[nH]c(=S)[nH]c(O)c1/C=C1\C=Nc2ccccc21	-32.7%
Cc1ccc(CN(N=Nc2nonc2N)c2nonc2N)c(C)c1	25.8%
COc1cccc2oc(CCc3ccccc3)cc(=O)c12	-6.37%
Cc1nn(C)c(C)c1S(=O)(=O)N1CCc2ccccc21	3.69%
O=C(C/C(=N\NC(=O)c1ccccc1Br)C(F)(F)F)c1cccs1	-15%
CN1CCC2(CC1)NC(=O)NC2=O	11.5%
CCc1ccnc(NC(=O)Nc2ccc(OCc3ccccc3)cc2)c1	-1.75%
COc1cccc(NC(=O)C2(C)CCN2C(=O)CCC2CCCC2)c1 (stereo not given)	-1.05%
O=C(N/N=C/c1ccc([N+](=O)[O-])cc1)c1c[nH]c2ccccc12	64.1% (active)
COc1ccc(C(=O)O/N=C(\N)Cc2ccc(Cl)cc2Cl)cc1OC	94.6% (active)
CCOc1ccc(N2C(=O)CC(N(O)c3ccccc3)C2=O)cc1 (stereo not given)	51.5% (active)

SMILES	potentiation
Cc1ccc(OCc2nnc(SC3CCc4ccccc4C3=O)n2C)cc1 (stereo not given)	51.4% (active)
CCCC(=O)N1CCC1(C)C(=O)NCc1ccc(C(C)C)cc1 (stereo not given)	-0.154%
CC(C)(C)N1C(=O)c2c(C(=O)OCc3ccccc3)[nH]c(-c3ccccc3)c2C1=O	-2.35%
Cc1ccc(-c2cn3cc(C)ccc3n2)cc1	6.89%
NC(=O)c1cc(S(=O)(=O)N2CCCC2)ccc1OCc1ccc(F)cc1	-13.4%
COc1ccc(/C=C(\NC(=O)c2ccc(OCC(C)C)cc2)C(=O)OCc2ccco2)cc1	-7.94%
O=C(NCc1cc(F)cc(C(F)(F)F)c1)C1CCC(=O)N(C2CCCC2)C1 (stereo not given)	2.66%
O=C(O)CCCC(=O)Nc1ccccc1-n1ccnc1	-9.58%
COc1ccc(CN2C(CC(=O)Nc3cccnc3)c3ccc(C(F)(F)F)cc3S2(=O)=O)cc1 (stereo not given)	-5.81%
CC(Oc1cccc(Cl)c1)C(=O)NC1CC(C)(C)NC(C)(C)C1 (stereo not given)	-22.7%
CCc1nc2ccc(C(=O)N(C)CCN(C)C)cn2c1N(CC)CCOC	-8.24%
COCCCn1c(C(=O)NC2CCCCC2)cc2c(=O)n3cccc(C)c3nc21	-4.49%
Cc1cccc(CNC(=O)c2sc(=O)n(Cc3ccccc3C)c2C)c1	-5.51%
NC(Cc1ccc(F)cc1)c1csc(Nc2nncc3ccccc23)n1 (stereo not given)	0.276%
CC(C)(C)S(=O)N1Cc2cc(C(=O)NCCCN3CCOCC3)nc(-c3cccc(-c4cc5ccccc5o4)c3)c2[C@H]1CCO (stereo not given in full)	-2.56%
CCOc1ccc(CCNC(=O)COC(=O)c2ccc(C)c(S(=O)(=O)N3CCOCC3)c2)cc1OCC	1.76%
Cc1ccc(S(=O)(=O)N2CCOCC2)cc1C(=O)NC(=S)N(Cc1ccccc1)C(C)C	10.6%
Cc1occc(=O)c1OCc1c(Cl)cccc1Cl	-9.29%
CC(C)c1ccc(Nc2ncccc2C#N)cc1	-6.55%
O=C1C=C(c2cccc(Br)c2)C[C@@H](c2ccc(F)cc2)C1	-7.26%
CC(=O)Nc1cc(-c2ccc(N3CCN(C)CC3)cc2)cn2c(-c3cccc(C(=O)N(C)C)c3)cnc12	-8.12%
COC(=O)[C@]1(C)N[C@H](c2ccc(-c3ccc(Cl)c(Cl)c3)cc2)[C@@H]2C(=O)N(C)C(=O)[C@@H]21	-3.41%
CC1(C)C(=O)CCC2(C)C1=CCC1C2C(=O)CC2(C)C1CCC2(O)C(=O)CO (stereo not given)	-30.8%
CC(NC(=O)CC1SC(N)=NC1=O)c1ccccc1 (stereo not given)	-0.5%
COc1cccc(N=c2oc3c(C)ncc(CO)c3cc2C(N)=O)c1	-0.831%
COc1ccc(N2CC(C(=O)NCCS(=O)(=O)N3CCN(c4ccccc4)CC3)CC2=O)cc1 (stereo not given)	-8.09%
Cc1ccc(N(CC(=O)NCC2CCCO2)C(=O)CNS(=O)(=O)c2ccc(Cl)cc2)cc1 (stereo not given)	0.715%
